An excerpt weighted towards active compounds, which were near 1.4% of everything screened.
AID504770: E. coli YBA685 growth inhibition, screen for V. cholerae RctB inhibitors. E. coli YBA685 rctB-dependent plasmid, OD600 growth, 3 h; hits give low values. z-score (no concentration beside the values). actives 0.27% (n = 130,000). AID 504770; in the data active = z-score below about -2, passing the limit was not always enough
Polio RdRp inh: inhibitors of poliovirus RNA polymerase binding and polymerization; P03300; poliovirus polymerase elongation, fluorescence polarization; hits give low values; % elongation, % (compound at 16.7 µg/mL); actives 0.66% (n = 150,000); AID 588519; in the data active = % elongation below about 90%
Target sequence (P03300 1749-2209 limits assumed): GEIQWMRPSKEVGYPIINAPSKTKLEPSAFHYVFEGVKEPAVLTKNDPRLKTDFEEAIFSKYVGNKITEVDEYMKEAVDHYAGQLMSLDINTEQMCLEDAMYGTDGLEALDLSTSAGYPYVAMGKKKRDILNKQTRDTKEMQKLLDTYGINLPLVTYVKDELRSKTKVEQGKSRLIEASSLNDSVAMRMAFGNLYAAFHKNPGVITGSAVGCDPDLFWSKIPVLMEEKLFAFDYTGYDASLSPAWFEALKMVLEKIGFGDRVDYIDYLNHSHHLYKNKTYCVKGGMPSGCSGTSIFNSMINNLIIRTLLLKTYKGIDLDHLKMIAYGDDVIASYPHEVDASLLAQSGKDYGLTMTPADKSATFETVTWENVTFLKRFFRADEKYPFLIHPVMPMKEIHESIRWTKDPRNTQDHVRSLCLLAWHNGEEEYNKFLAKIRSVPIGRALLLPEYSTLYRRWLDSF
Mtb MbtI inh: blocks the Mycobacterium tuberculosis siderophore enzyme MbtI; purified MbtI enzyme, fluorescence intensity read-out; inhibition, % (no concentration beside the values); actives 0.89% (n = 100,000); AID 493033; in the data active = inhibition mostly above about 56%, no sharp cut-off; inactive = mostly below about 77%
MenB inh: inhibitors of Mycobacterium tuberculosis MenB enzyme | actives 0.43% (n = 100,000) | inhibition, % (test concentration not listed) | P9WNP5 | MenB enzyme assay, absorbance read-out | AID 540299; in the data active = inhibition above about 21%, passing the limit was not always enough
An asterisk follows results filed as active; . = no result shown; ! = a repeat was not active.

SMILES	AID504770	Polio RdRp inh	Mtb MbtI inh	MenB inh
CS(=O)(=O)c1nc(-c2ccc(Br)cc2)n[nH]1	-0.55	100.0	89.7*	14.9
O=c1cc(-c2ccccc2)oc2ccccc12	0.45	.	.	.
O=c1[nH]c(=O)n(S(=O)(=O)c2ccc(F)cc2)cc1F	0.2	94.0	-34.4	-69.6
Clc1ccc(-c2csc3c4ncnc-4ncn23)cc1	-0.15	107.0	.	-4.1
O=c1[nH]c2cc(Cl)c(Cl)cc2c(O)c1-c1ccccc1	-0.45	.	.	.
O=C(c1ccccc1)c1ccccc1NC(=O)c1ccccc1C(=O)O	.	112.0	.	.
Cn1c(CNC(=O)C2CCCCC2)cc2cc(Cl)ccc21	-0.35	104.0	.	23.4*
Cc1[nH]c(=S)[nH]c1Cc1ccccc1	-0.8	.	96.5*	-14.4
O=C(O)c1cn(C2CC2)c2cc(N3CCNCC3)c(F)cc2c1=O	-3.4*	100.0	103.8	3.9
Cn1cc(NC(=O)N(Cc2ccco2)CC2CCCO2)c2ccccc2c1=O (stereo unspecified)	0.1	82.0*	-13.4	-27.0
COCCn1cc(C(=O)O)c2ccccc21	-0.25	99.0	5.1	-46.4
CCCn1cnc2c1c(=O)[nH]c(=O)n2C	-3.7*	.	.	.
O=C1c2ccccc2C(=O)N1c1ccccc1	0.75	101.0	0.7	-34.0
O=C(N/N=C1\C/C(=N\NC(=O)c2ccncc2)c2ccccc21)c1ccncc1	-2.3	87.0*	-34.5	-205.7
NC(=O)C1CCN(C2CC(=O)N(Cc3ccc4c(c3)OCO4)C2=O)CC1 (stereo unspecified)	0.75	103.0	86.2*	-38.7
O=c1oc2c(o1)=C(c1ccccc1)S(=O)(=O)C=2c1ccccc1	1.25	108.0	58.0*	15.9
O=C(O)C(Cc1ccccc1)P(=O)(c1ccccc1)c1ccccc1 (stereo unspecified)	-0.6	102.0	.	-11.3
O=C1NC(=O)/C(=C\c2ccccc2)S1	0.3	.	.	.
NCCSc1n[nH]c(=O)[nH]c1=O	-0.1	100.0	7.5	-16.5
O=C(/C=C/c1cccs1)Nc1ccc(-c2nc3ccccc3o2)cc1	-0.85	.	.	.
COc1ccc(-c2nn(CN3CCOCC3)c(=S)n2C2CCCCC2)cc1	-0.95	103.0	1.3	-21.2
CC(=O)Nc1ccc2nc(Nc3nc4ccc(C(C)C)cc4s3)sc2c1	0.1	106.0	11.4	-23.5
CC1=CC(=O)c2ccccc2C1=O	0.65	99.0	10.0	-6.0
COc1cccc(OC)c1C(=O)ON=C1C=CC(=O)C=C1	-1.3	103.0	82.7*	-24.0
Fc1cccc(Nc2nc(Cl)nc(Cl)n2)c1	-0.55	98.0	2.4	47.9*
SMILES	AID504770	Polio RdRp inh	Mtb MbtI inh	MenB inh
CN(C)C(=O)n1cc(C#N)c(-c2cccs2)n1	-0.4	.	.	.
CCOc1ccc(N2C(=O)CC(N3CCCCC3CC)C2=O)cc1 (stereo unspecified)	-0.05	103.0	54.7*	9.0
C=C(C)C(=O)Nc1ccc2c(c1)C(=O)NC2=O	-1.35	105.0	180.7	-11.6
Cc1ccccc1Nc1nn2c(=O)c3ccc(C(=O)NCc4ccccc4)cc3nc2s1	.	104.0	.	.
Cc1ccc(OCCn2cc(C(=O)c3cccs3)c3ccccc32)cc1	.	77.0*	.	.
O=C(Nc1cccc(C2=NCCN2)c1)Nc1cccc(C2=NCCN2)c1	0.1	68.0*	.	3.7
Nc1cc(N)c2c(c1)Oc1ccccc1CC2	-0.4	97.0	31.2	24.6
O=C(NCCCn1ccnc1)c1ccc(Oc2ccccc2)cc1	0.5	101.0	1.9	.
CCN(CC)C(=O)c1cc2sccc2n1Cc1ccc(F)cc1	-0.05	102.0	5.2	-7.6
CSc1ncc(C(=O)N2CCN(c3ncccn3)CC2)n1-c1ccccc1	0.4	100.0	7.1	6.5
CCOC(=O)c1c(NC(=O)CN2CCCC2c2cccn2C)sc(C)c1C (stereo unspecified)	-0.65	108.0	17.1	-18.1
O=C(Cn1c(=O)c(CNc2ccccc2)cc2cc3c(cc21)OCCO3)Nc1ccccc1Cl	.	51.0*	.	.
COc1ccc(NS(=O)(=O)c2ccc(C)c(Cl)c2)cc1	0.1	102.0	-14.3	.
CCNc1nc(Cl)nc(NCC)n1	-0.1	101.0	-3.4	.
c1ccc(CSc2nnc3c(n2)OC(c2ccncc2)Nc2ccccc2-3)cc1 (stereo unspecified)	-0.15	.	.	.
FC(F)(F)c1cc(-c2ccc3c(c2)OCO3)nc(=S)[nH]1	1.45	102.0	-143.3	34.4*
CC(C)(C)OC(=O)NCc1cccs1	0.95	102.0	6.2	32.7*
COc1ccc(-c2c(C#N)c(N)nc(OC)c2C#N)cc1	0.1	101.0	41.7	-28.3
COc1ccc(-c2cn3c(n2)sc2cc(C(=O)NCCCN4CCCCC4)ccc23)cc1	.	90.0*	.	.
Nc1cccc2c1C(=O)N(C(=O)c1ccc3c(c1)S(=O)(=O)N=C1CCCCCN13)C2=O	-0.05	58.0*	-1.3	-31.7
COC(=O)c1c(-c2cccs2)csc1NC(=O)c1ccc(C(C)C)cc1	.	67.0*	.	.
O=C(CSc1nnc(SCC(=O)N2CCCC2)s1)N1CCCC1	0.9	103.0	91.5*	12.7
CCOC(=O)c1c(-c2ccc(C)o2)csc1NC(=S)NC(=O)N(C)C	0.45	99.0	85.0*	-64.6
COc1ccc(CCNC(=O)CSc2nc3ccccc3nc2N2CCCC2)cc1OC	-0.05	100.0	-2.3	-51.5
CCOc1ccc(CCNC(=O)c2cnc3sc(N4CCCC4)nn3c2=O)cc1	.	5.0*	.	.
SMILES	AID504770	Polio RdRp inh	Mtb MbtI inh	MenB inh
CC(C)(O/N=C(/C(=O)N[C@@H]1C(=O)N2C(C(=O)[O-])=C(C[n+]3ccccc3)CS[C@H]12)c1csc(N)n1)C(=O)O	.	98.0	2.5	-4.7
O=C(CSc1ccc2c(c1)OCCO2)Nc1ccccc1	-0.2	99.0	0.3	-9.1
O=C(Nc1c[nH]c(=O)[nH]c1=O)NC1CCCC1	-0.6	100.0	1.2	4.1
O=C(Cc1ccccc1Cl)NC1(O)C(=O)c2ccccc2C1=O	-0.6	83.0*	-9.1	-9.6
CCC(C)(C)c1nnc(N)s1	-0.15	96.0	99.3*	5.0
CC(=O)NC(=S)Nc1cccc(C)c1	-1.55	101.0	6.2	-15.8
COCCn1c(C)cc(O)c(C(c2ccccc2)N2CCN(c3ccccc3)CC2)c1=O (stereo unspecified)	.	85.0*	.	.
CCc1ccc(CNCc2cccs2)cc1	-1.25	105.0	-13.4	-50.6
CCN1C(=O)C(=Cc2ccc(OC(F)F)cc2)C(=O)N(CC)C1=S	0.6	101.0	54.5*	-85.5
O=C(O)CCC(=O)c1ccccc1	-0.5	75.0*	-5.8	-3.7
O=C(O)Cc1c(-c2ccc(Cl)cc2)nc2ccccc2c1C(=O)O	-0.6	.	.	.

Screening data deposited in PubChem by ICCB-Longwood Screening Facility, Harvard Medical School.
